This passage reports outcome and AC50 results from PubChem BioAssay (EPA / NIEHS).

Several values for one entry are separate records, joined by “and”; a condition that tells them apart may be missing. Identical values can stand only once. Results filed as inconclusive are left out. A structure can be active in one record and inactive in another. Activity calls are given as the source filed them. The calls were made as follows, unless noted: active = hit-call score of the fitted dose curve at least 0.9, where 1 is the maximum; inactive = score below 0.9.

For assay [1], the target named is Paired box protein Pax-6 (Homo sapiens) (UniProt P26367). The assay is described as follows: ATG_Pax6_CIS: Attagene CIS-FACTORIAL HepG2 Assay for human Paired Box 6 (PAX6) (AID 2282956). Particulars: HepG2 CIS-FACTORIAL PAX6 reporter transcription, RNA readout; actives raise or lower the signal. In a few lines:
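Readout: reporter transcript fluorescence after RT-PCR and capillary electrophoresis. Cells: HepG2, transiently transfected with cis-regulated MRTUs. Exposure 24 h. Gain or loss of signal fitted bidirectionally relative to DMSO.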

Assay [2] is described as follows: ATG_PXRE_CIS: Attagene CIS-FACTORIAL HepG2 Assay for human Pregnane X Receptor Element (PXRE) (AID 2282957). Particulars: HepG2 Attagene CIS-FACTORIAL PXRE reporter, mRNA; actives raise or lower the signal. In a few lines: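 After a 24 h chemical incubation, total RNA from transfected HepG2 cells was reverse-transcribed and reporter cDNA amplified, FAM-labeled, HpaI-digested and sized by capillary electrophoresis. DMSO served as baseline for bidirectional curve fitting.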

Assay [3] can be described thus: ATG_PPRE_CIS: Attagene CIS-FACTORIAL HepG2 Assay for human Peroxisome Proliferator-activated Response Element (PPRE) (AID 2282958). The settings on record: HepG2 PPRE cis-element reporter, Attagene transcription factor profiling; actives raise or lower the signal. The procedure, abridged: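 Read-out: fluorescent reporter mRNA fragments resolved by capillary electrophoresis after RT-PCR. HepG2 cells carried transiently transfected PPRE-driven cis reporter constructs and were dosed for 24 h; gain or loss of signal fitted relative to DMSO.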

The nature of assay [4]: ATG_RORE_CIS: Attagene CIS-FACTORIAL HepG2 Assay for human RAR-related Orphan Receptor Element (RORE) (AID 2282959). Particulars: HepG2 Attagene cis-factorial RORE reporter, mRNA; actives raise or lower the signal. In a few lines:
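Readout: fluorescent reporter mRNA by RT-PCR plus capillary electrophoresis, 24 h after dosing transfected HepG2 cells. Endogenous transcription factor activity on a cis promoter element is measured. Gain or loss of signal fitted against DMSO.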

Assay [5] in a line: ATG_Sox_CIS: Attagene CIS-FACTORIAL HepG2 Assay for human SRY-box transcription factor (SOX) (AID 2282960). Particulars: HepG2 Attagene cis-factorial SOX reporter, mRNA; actives raise or lower the signal. The procedure, abridged: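 Read-out: fluorescent RT-PCR products of SOX1-linked reporter transcripts resolved by capillary electrophoresis, fitted bidirectionally against DMSO. Transiently transfected HepG2 cells, 24 h after chemical exposure, endogenous transcription factor activity.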

Assay [6] addresses Transcription factor Sp1 (Homo sapiens) (UniProt P08047). Description: ATG_Sp1_CIS: Attagene CIS-FACTORIAL HepG2 Assay for human Specificity Protein 1 (Sp1) (AID 2282961). Particulars: HepG2 Sp1 cis-reporter transcription, actives raise or lower the signal. In a few lines:
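Read-out: fluorescence of 6-FAM-labeled, HpaI-digested RT-PCR products separated by capillary electrophoresis. HepG2 cells carried transfected cis-element reporter units and were exposed to chemicals for 24 h; gain or loss of signal fitted relative to DMSO.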

A short description of assay [7]: ATG_SREBP_CIS: Attagene CIS-FACTORIAL HepG2 Assay for human Sterol Regulatory Element Binding (SREBP) (AID 2282962). The settings on record: HepG2 Attagene cis-factorial SREBP reporter, mRNA; actives raise or lower the signal. In a few lines:
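Readout: fluorescent reporter-transcript peaks resolved by capillary electrophoresis after RT-PCR. Cells were human HepG2 carrying transfected cis-promoter reporter constructs, dosed for 24 h. Gain or loss of signal was fitted against DMSO controls.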

Assay [8] has as its target Signal transducer and activator of transcription 3 (Homo sapiens) (UniProt P40763). Description: ATG_STAT3_CIS: Attagene CIS-FACTORIAL HepG2 Assay for human Signal Transducer and Activator of Transcription 3 (STAT3) (AID 2282963). Particulars: HepG2, Attagene cis-factorial STAT3 reporter transcription; actives raise or lower the signal. In a few lines:
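Cis-factorial format: endogenous transcription factors in HepG2 drive transfected reporter units. After 24 h treatment, reporter RNA was reverse-transcribed, amplified, FAM-labelled and HpaI-digested before CE analysis; activity scored in both directions against DMSO.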

Assay [9] in a line: ATG_TA_CIS: Attagene CIS-FACTORIAL HepG2 Assay for human TA Basal Promoter (AID 2282964). Particulars: HepG2 Attagene CIS-factorial TA basal promoter reporter; actives raise or lower the signal. The procedure, abridged:
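Steps: transfect HepG2 with MRTUs; dose 24 h; isolate RNA, DNase-treat, reverse-transcribe; PCR and FAM-label reporter cDNA; digest with HpaI 2h at 37 C; run capillary electrophoresis. Activity fitted both directions against DMSO.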

Assay [10] in a line: ATG_TCF_b_cat_CIS: Attagene CIS-FACTORIAL HepG2 Assay for human T-Cell-Factor with beta-catenin (TCF/b-cat) (AID 2282965). The settings on record: HepG2 TCF/beta-catenin cis-reporter transcription, actives raise or lower the signal. The procedure, abridged:
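Measured: reporter mRNA in HepG2 transiently transfected with cis-promoter reporter units, 24 h after chemical addition. Fitting was bidirectional, DMSO as negative control.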

The nature of assay [11]: ATG_TAL_CIS: Attagene CIS-FACTORIAL HepG2 Assay for human TAL Basal Promoter (AID 2282966).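 Also: background control endpoint measuring basal TAL promoter reporter mRNA not a specific factor.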 Particulars: HepG2 Attagene cis-factorial TAL promoter reporter; actives raise or lower the signal. In a few lines:
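Basal-promoter background-control endpoint from a multiplexed HepG2 reporter panel. Cells were exposed 24 h, then reporter mRNA was read by RT-PCR/CE fluorescence and fitted in both directions relative to DMSO.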

Assay [12] in a line: ATG_TGFb_CIS: Attagene CIS-FACTORIAL HepG2 Assay for human Transforming Growth Factor (TGF) (AID 2282967). Particulars: HepG2 Attagene CIS TGFb reporter, mRNA transcription; actives raise or lower the signal. In a few lines: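 Cells were dosed for 24 hours, after which total RNA was reverse-transcribed and reporter sequences amplified, labeled and sized by capillary electrophoresis. Activity was fitted in both directions against DMSO.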

Assay [13] is described as follows: ATG_VDRE_CIS: Attagene CIS-FACTORIAL HepG2 Assay for human Vitamin D Receptor Element (VDRE) (AID 2282968). Particulars: HepG2 VDRE cis-reporter transcription, actives raise or lower the signal. The procedure, abridged: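 Measures endogenous factor activity through cis-element-driven reporter transcripts in transiently transfected HepG2. Cells are treated 24 h; reporter mRNA is quantified by RT-PCR and capillary electrophoresis; fitting is bidirectional.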

Assay [14] addresses Steroid hormone receptor ERR1 (Homo sapiens) (UniProt P11474). The assay is described as follows: ATG_ERRa_TRANS: Attagene TRANS-FACTORIAL HepG2 Assay for human Estrogen-Related Receptor alpha (ERRa) (AID 2282971; active = hit-call score of the fitted dose curve at least 0.9, where 1 is the maximum). The settings on record: HepG2 Attagene TRANS reporter, ERRa transactivation. In a few lines:
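HepG2 cells transiently transfected with GAL4-UAS reporter units and chimeric NR-Gal4 constructs; after 24 hour compound incubation, reporter mRNA quantified by RT-PCR, fluorescent labelling and capillary electrophoresis, gain of signal versus DMSO.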

Assay [15] addresses X-box-binding protein 1 (Homo sapiens) (UniProt P17861). Description: ATG_Xbp1_CIS: Attagene CIS-FACTORIAL HepG2 Assay for human X-box Binding Protein 1 (XBP1) (AID 2282972). Particulars: HepG2 XBP1 cis-element reporter, Attagene multiplex; actives raise or lower the signal. The procedure, abridged: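 Read-out: fluorescent reporter mRNA fragments resolved by capillary electrophoresis after RT-PCR. Human HepG2 liver cells carried transfected cis-promoter reporter units and were exposed to chemicals for 24 hours. Gain or loss of signal fitted relative to DMSO baseline.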

A short description of assay [16]: ATG_M_19_TRANS: Attagene TRANS-FACTORIAL HepG2 Assay for M19 Transcription Factor (Internal Marker) (AID 2282974; active = hit-call score of the fitted dose curve at least 0.9, where 1 is the maximum). Particulars: HepG2 Attagene TRANS-FACTORIAL M19 internal marker reporter. In a few lines: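 24 h chemical exposure of transiently transfected HepG2 (MRTU library). RNA → oligo(dT) RT → PCR → 6-FAM labelling → HpaI cut → CE fluorescence. Positive-direction fit vs DMSO baseline; background internal-marker readout.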

Assay [17] in a line: ATG_GAL4_TRANS: Attagene TRANS-FACTORIAL HepG2 Assay for GAL4 (Internal Marker) (AID 2282976; active = hit-call score of the fitted dose curve at least 0.9, where 1 is the maximum). Particulars: HepG2 Attagene TRANS GAL4 internal marker reporter. The procedure, abridged: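 Background-control readout: GAL4-UAS reporter transcript in transiently transfected HepG2 cells after 24 h compound exposure. Measured by RT-PCR, 6-FAM primer extension, HpaI digest and capillary electrophoresis; gain-of-signal fit versus DMSO.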

Assay [18] deals with Estrogen-related receptor gamma (Homo sapiens) (UniProt P62508). Description: ATG_ERRg_TRANS: Attagene TRANS-FACTORIAL HepG2 Assay for human Estrogen-Related Receptor gamma (ERRg) (AID 2282977; active = hit-call score of the fitted dose curve at least 0.9, where 1 is the maximum;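 also: hits increase reporter signal over DMSO so potencies reflect activators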). The settings on record: HepG2 Attagene TRANS reporter, ERRg transactivation. The procedure, abridged:
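Readout: fluorescent reporter-mRNA fragments resolved by capillary electrophoresis after RT-PCR and HpaI cut. Cells: transiently transfected HepG2 carrying GAL4-UAS reporters driven by exogenous NR-Gal4 chimeras, dosed 24 h. Activity fitted upward relative to DMSO baseline.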

For assay [19], the target named is Nuclear receptor subfamily 1 group I member 3 (Homo sapiens) (UniProt Q14994). The assay is described as follows: ATG_CAR_TRANS: Attagene TRANS-FACTORIAL HepG2 Assay for human Constitutive Androstane Receptor (CAR) (AID 2282969; active = hit-call score of the fitted dose curve at least 0.9, where 1 is the maximum;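 also: activators raise reporter mRNA above DMSO so AC50 marks induction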). The settings on record: HepG2 Attagene TRANS-FACTORIAL CAR reporter. In a few lines: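 Signal is reporter mRNA induction relative to DMSO, measured 24 h after dosing by RT-PCR with fluorescent primer extension and capillary electrophoresis. Human HepG2 liver cells carried transiently transfected chimeric NR-Gal4/GAL4-UAS reporter constructs.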
Nuclear receptor subfamily 1 group I member 3 (Homo sapiens), sequence (Q14994 whole entry, looked up, the tested form may be a part): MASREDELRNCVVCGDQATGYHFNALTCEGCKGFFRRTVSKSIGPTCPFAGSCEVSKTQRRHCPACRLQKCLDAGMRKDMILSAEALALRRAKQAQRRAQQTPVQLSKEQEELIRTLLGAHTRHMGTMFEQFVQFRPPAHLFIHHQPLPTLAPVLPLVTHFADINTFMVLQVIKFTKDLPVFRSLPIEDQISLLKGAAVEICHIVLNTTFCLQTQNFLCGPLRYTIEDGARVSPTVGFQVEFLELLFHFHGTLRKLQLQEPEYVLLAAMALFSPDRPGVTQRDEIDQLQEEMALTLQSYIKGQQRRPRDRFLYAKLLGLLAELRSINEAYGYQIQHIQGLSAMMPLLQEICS

The target of assay [20] is Estrogen receptor (Homo sapiens) (UniProt P03372). Description: ATG_ERa_TRANS: Attagene TRANS-FACTORIAL HepG2 Assay for human Estrogen Receptor alpha (ERa) (AID 2282970; active = hit-call score of the fitted dose curve at least 0.9, where 1 is the maximum). Particulars: HepG2 Attagene TRANS ERa GAL4 reporter, mRNA. In a few lines: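 Gal4-fusion ERa transactivation, measured as reporter transcript level in transiently transfected HepG2 cells. Exposure 24 h; RT-PCR plus capillary electrophoresis with fluorescence detection.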
Estrogen receptor (Homo sapiens), sequence (P03372 whole entry, looked up, the tested form may be a part): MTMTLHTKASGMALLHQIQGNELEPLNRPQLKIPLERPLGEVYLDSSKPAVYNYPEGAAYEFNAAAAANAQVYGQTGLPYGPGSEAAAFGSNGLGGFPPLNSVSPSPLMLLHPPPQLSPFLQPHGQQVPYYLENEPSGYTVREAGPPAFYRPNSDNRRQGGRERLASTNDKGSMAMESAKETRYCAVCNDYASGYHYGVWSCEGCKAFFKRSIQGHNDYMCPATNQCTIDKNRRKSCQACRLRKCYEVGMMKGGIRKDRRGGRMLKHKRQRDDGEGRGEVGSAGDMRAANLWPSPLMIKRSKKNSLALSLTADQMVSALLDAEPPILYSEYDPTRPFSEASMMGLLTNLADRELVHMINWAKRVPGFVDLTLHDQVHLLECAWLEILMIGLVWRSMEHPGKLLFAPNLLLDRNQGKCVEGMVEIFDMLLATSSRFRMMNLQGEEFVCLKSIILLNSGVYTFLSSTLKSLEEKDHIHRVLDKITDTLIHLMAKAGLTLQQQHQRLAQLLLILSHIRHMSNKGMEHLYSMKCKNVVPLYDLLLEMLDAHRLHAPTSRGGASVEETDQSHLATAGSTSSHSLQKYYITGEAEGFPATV

Estrogen-related receptor gamma (Homo sapiens), sequence (P62508 whole entry, looked up, the tested form may be a part): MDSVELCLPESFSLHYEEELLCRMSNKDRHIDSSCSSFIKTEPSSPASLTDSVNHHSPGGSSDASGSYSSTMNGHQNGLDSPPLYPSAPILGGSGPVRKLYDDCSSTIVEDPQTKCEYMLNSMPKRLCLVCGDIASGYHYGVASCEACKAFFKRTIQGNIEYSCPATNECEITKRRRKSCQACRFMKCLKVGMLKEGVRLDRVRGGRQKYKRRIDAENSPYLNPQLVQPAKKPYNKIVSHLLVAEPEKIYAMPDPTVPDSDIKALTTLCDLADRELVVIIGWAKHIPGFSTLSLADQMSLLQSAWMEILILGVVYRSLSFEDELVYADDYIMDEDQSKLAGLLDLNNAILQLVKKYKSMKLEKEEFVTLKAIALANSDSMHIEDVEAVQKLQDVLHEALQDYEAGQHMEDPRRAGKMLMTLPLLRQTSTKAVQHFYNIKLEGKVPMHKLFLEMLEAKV
Signal transducer and activator of transcription 3 (Homo sapiens), sequence (P40763 whole entry, looked up): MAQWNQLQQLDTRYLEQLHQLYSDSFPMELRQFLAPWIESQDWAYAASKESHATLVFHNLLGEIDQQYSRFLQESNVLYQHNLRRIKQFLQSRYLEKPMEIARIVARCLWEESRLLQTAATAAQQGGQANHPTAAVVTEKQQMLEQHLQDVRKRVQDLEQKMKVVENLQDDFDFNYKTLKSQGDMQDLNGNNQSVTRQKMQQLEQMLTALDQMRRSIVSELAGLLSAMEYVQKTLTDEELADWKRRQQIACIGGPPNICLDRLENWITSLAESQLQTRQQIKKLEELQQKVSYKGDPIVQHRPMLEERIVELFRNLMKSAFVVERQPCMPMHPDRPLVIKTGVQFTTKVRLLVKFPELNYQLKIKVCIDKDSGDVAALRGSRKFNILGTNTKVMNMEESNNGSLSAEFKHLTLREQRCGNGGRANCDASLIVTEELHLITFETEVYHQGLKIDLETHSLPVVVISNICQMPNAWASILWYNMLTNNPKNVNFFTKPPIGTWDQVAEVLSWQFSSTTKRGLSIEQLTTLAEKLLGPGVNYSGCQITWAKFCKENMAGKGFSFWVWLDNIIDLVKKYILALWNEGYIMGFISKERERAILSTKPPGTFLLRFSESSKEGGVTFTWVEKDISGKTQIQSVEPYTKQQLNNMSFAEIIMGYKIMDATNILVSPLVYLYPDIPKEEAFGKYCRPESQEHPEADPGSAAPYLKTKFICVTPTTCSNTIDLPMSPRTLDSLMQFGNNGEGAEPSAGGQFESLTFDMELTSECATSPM
Paired box protein Pax-6 (Homo sapiens), sequence (P26367 whole entry, looked up): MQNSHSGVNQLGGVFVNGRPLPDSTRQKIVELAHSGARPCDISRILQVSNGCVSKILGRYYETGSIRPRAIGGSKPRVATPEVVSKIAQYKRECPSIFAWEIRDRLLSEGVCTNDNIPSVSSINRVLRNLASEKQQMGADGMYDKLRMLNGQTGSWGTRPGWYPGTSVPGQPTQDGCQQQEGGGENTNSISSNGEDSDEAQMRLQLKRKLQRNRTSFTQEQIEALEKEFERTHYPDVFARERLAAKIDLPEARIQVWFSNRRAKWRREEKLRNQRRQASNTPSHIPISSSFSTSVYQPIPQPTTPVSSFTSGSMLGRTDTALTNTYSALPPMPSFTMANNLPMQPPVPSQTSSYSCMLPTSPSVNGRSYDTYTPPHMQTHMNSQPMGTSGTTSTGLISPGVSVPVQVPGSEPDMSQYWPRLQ
X-box-binding protein 1 (Homo sapiens), sequence (P17861 whole entry, looked up, the tested form may be a part): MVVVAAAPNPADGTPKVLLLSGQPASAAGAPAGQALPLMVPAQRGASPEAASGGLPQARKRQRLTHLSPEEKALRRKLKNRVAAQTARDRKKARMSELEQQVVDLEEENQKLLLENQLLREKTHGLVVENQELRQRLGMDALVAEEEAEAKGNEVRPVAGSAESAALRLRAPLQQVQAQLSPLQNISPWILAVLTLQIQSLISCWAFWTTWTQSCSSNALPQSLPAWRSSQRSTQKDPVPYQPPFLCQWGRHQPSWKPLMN
Transcription factor Sp1 (Homo sapiens), sequence (P08047 whole entry, looked up): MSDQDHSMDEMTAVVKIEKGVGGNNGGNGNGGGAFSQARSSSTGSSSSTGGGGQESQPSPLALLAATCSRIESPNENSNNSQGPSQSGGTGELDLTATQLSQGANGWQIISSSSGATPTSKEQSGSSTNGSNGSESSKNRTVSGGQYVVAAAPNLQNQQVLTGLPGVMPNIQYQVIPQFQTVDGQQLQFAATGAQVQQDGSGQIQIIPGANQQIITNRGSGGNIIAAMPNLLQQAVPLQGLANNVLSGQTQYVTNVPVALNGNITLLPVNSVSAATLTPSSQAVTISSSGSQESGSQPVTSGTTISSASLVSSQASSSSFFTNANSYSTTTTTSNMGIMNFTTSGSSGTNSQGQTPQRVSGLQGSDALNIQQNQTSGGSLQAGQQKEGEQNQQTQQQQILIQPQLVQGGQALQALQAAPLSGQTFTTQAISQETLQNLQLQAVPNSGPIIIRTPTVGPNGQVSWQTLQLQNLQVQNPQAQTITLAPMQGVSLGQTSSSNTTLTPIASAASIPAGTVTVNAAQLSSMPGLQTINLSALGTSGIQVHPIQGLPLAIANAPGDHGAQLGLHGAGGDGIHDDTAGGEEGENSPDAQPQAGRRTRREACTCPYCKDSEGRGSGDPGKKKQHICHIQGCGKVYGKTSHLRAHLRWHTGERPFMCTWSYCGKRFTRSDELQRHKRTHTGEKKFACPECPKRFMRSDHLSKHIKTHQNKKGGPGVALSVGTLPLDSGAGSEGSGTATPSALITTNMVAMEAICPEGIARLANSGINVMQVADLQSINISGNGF
Steroid hormone receptor ERR1 (Homo sapiens), sequence (P11474 whole entry, looked up, the tested form may be a part): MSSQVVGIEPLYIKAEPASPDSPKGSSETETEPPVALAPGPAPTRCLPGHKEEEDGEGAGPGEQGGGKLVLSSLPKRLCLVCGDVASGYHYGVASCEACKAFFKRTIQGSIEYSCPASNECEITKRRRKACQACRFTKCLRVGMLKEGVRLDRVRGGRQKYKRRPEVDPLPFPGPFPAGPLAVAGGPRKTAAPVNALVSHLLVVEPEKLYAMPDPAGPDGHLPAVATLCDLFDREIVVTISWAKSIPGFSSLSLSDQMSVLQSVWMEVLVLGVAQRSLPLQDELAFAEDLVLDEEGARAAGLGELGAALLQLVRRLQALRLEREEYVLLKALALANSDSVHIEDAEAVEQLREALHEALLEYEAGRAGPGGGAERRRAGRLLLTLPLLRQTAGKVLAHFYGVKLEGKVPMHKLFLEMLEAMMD

As usually defined, the AC50 is the concentration giving half of the maximal activity seen. Consider `C[C@]12CC[C@@H]3c4ccc(O)cc4CC[C@H]3[C@@H]1CC[C@H]2O`, for which the call in assay [1], in [2], in assay [3], in [4], in assay [5] and in assay [6] was inactive. Also, the result in assay [7], in assay [8], in [9], in assay [10], in assay [11] and in [12] was inactive. The compound was classed as inactive in assay [13], in assay [14], in [15], in [16], in [17] and in assay [18]. Moreover, the AC50 in [2] is 7.87 µM (active) and 6.41 µM (active) and 4.84 µM (active); in [7] it was 27.6 µM (active); in [10], 27.3 µM (active); in assay [13] it was 19.8 µM (active).

As for `CCN(Cc1cccc(S(=O)(=O)O)c1)c1ccc(C(=C2C=CC(=[N+](CC)Cc3cccc(S(=O)(=O)O)c3)C=C2)c2ccccc2S(=O)(=O)[O-])cc1`, the call in assay [1], in assay [2], in [3], in assay [4], in assay [5] and in assay [6] was inactive. Also, the call in assay [7], in assay [8], in [9], in [10], in assay [11] and in assay [12] was inactive. For the same compound, the compound was called inactive in [13], in [19], in assay [20], in [14], in assay [15] and in [18].

Turning to `Cc1c2ccccc2c(C)c2c1ccc1ccccc12`, the compound was called inactive in assay [1], in assay [3], in [7], in [8], in [9] and in assay [11]. For the same compound, the outcome in assay [13], in [15], in assay [17] and in assay [18] was inactive. For the same compound, the AC50 was 2.42 µM (active) in assay [2]; 54.8 µM (active) in assay [4]; 52.4 µM (active) in assay [5]; 6.93 µM (active) in assay [6]; 53.4 µM (active) in assay [10]; 54.4 µM (active) in assay [12]. For the same compound, the AC50 is 44.7 µM (active) in [19] and 11.4 µM (active) in assay [20].
